This passage reports Potency results from PubChem BioAssay (Tox21).

Records with an inconclusive call do not appear. Entries that show only a call come without a potency. Active and inactive are the calls of the source. Calls come from the whole dose curve.

The target of the experiment is Thyrotropin receptor (Homo sapiens) (UniProt P16473). In words: qHTS assay to identify small molecule agonists of the thyroid stimulating hormone receptor (TSHR) signaling pathway (AID 1224843). Note: nearly all actives have a fitted effect of over 45% in size. As to conditions: TSHR-HEK293 cells, cAMP HTRF, agonist mode, 30 min; series mostly up to 92.4 µM. From the text: National Center for Advancing Translational Sciences [NCATS]
Sequence of Thyrotropin receptor (Homo sapiens) (P16473 whole entry, looked up): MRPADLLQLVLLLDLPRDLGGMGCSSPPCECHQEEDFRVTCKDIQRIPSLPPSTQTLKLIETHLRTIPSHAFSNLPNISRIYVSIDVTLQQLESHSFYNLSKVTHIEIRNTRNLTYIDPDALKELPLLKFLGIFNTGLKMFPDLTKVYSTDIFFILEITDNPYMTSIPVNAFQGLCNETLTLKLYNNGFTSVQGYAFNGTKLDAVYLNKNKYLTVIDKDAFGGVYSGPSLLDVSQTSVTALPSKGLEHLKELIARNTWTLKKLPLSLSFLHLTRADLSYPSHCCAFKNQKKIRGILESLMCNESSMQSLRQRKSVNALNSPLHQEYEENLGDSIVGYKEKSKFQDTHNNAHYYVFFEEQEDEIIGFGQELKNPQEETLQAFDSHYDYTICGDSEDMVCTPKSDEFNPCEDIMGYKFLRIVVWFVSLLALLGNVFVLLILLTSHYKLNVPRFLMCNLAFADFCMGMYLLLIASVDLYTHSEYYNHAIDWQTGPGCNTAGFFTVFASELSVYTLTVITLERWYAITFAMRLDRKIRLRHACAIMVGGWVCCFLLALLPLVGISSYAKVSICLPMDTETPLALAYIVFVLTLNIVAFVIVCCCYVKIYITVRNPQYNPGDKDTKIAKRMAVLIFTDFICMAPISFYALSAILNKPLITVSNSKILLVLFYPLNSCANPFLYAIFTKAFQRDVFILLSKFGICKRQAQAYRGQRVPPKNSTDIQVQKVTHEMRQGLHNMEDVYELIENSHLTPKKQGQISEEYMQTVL
NIH Chemical Genomics Center [NCGC]
U.S. Environmental Protection Agency [EPA]
National Institutes of Environmental Health Sciences [NIEHS]
National Toxicology Program [NTP]
U.S. Food and Drug Administration [FDA]
TSHR is the receptor for thyrotropin (thyroid stimulating hormone or TSH), a member of the glycoprotein hormone family. TSH is released by the anterior pituitary gland and is the main regulator of thyroid gland growth and development. Upon binding circulating thyrotropin, a G-protein signal cascade activates adenylyl cyclase and […] cAMP concentration is increased. cAMP is a key second messenger involved extensively in cellular signal transduction pathways associated with the majority of G-protein coupled receptors (GPCRs). The activation of these GPCRs by neurotransmitters, lipids, nucleotides, peptides and hormones results in the activation or the inhibition of plasma membrane-bound adenylate cyclase through heterotrimeric G-proteins. A cell-based TSHR assay was used to screen the Tox21 10K library for compounds that can modulate TSHR in agonist mode.
Tox21 Assay Protocol Summary:
TSHR-Hek293 cells were dispensed at 800 cells/4uL/well in 1536-well white plates using a Multidrop dispenser. […] The plates were incubated at room temperature for 30 min. 2.5 ul/well of cAMP-d2 and 2.5ul/well of anti-cAMP-cryptate was added respectively into the assay plates using a Flying Reagent Dispenser. After 1 hr incubation at room temperature, the fluorescence intensity in the plates was measured using an Envision plate reader. Each test compound was measured at 15 concentrations and in triplicates.
Background: In qHTS, concentration-response curves come from the screen itself.
In the case of `Cc1cn([C@@H]2O[C@H](CO)[C@@H](O)[C@@H]2F)c(=O)[nH]c1=O`, the Potency entry was “inactive”.
Consider `OCCN1CCN(CCO)CC1`, for which the Potency entry was “inactive”.
`CCN[C@H]1CN(CCCOC)S(=O)(=O)c2sc(S(N)(=O)=O)cc21`: the Potency entry is “inactive”.
For the molecule `CC(C)=CCCC(C)CCOC=O` (stereo not given), the Potency result is “inactive”.
The result for `O=C1CCCCC1C1CCCCC1` (stereo not given) reads “inactive”.
On to `CCN1CC(CCN2CCOCC2)C(c2ccccc2)(c2ccccc2)C1=O` (stereo not given), for which the Potency result is “inactive”.
For `CC(C)O`, the Potency entry is “inactive”.
The result for `CCCNC(C)C(=O)Nc1c(C)csc1C(=O)OC` (stereo not given) reads “inactive”; that for `CC(=O)OC1C2(C)CCC(C2)C1(C)C` (stereo not given), “inactive”.
For `CCOc1ccc2nc(N)sc2c1`, the Potency result is “inactive”.
As to `CN1C(=O)CC(c2ccccc2)C1=O` (stereo not given), the Potency entry was “inactive”.
`c1ccc(CN(CC2=NCCN2)c2ccccc2)cc1`: the Potency result was “inactive”.
Regarding `O=C(C(Cl)Cl)N1CCOC12CCCCC2`, the Potency result is “inactive”.
For the molecule `CCCCNC(=S)NCCCC`, the Potency result is “inactive”.
For the molecule `C1CCOC1`, the Potency result was “inactive”.
On to `CCCCNCCCC`, for which the Potency entry is “inactive”.
For `COc1cc(N)c(Cl)cc1C(=O)NC1CCN(Cc2ccccc2)CC1`, the Potency entry was “inactive”.
`CC(Oc1c(Cl)cccc1Cl)C1=NCCN1` (stereo not given): the Potency result is “inactive”.
Consider `CCCCCCCOC(=O)CCC`, for which the Potency result was “inactive”.
In the case of `CCCCC(=O)O[C@]1(C(=O)CO)[C@H](C)C[C@H]2[C@@H]3CCC4=CC(=O)C=C[C@]4(C)[C@@]3(F)[C@@H](O)C[C@@]21C`, the Potency entry is “inactive”.
On to `CCOc1ccc(NC(N)=O)cc1`, for which the Potency result is “inactive”.
The result for `CCCC1CCC(=O)O1` (stereo not given) reads “inactive”.
For `ICCc1ccccc1`, the Potency entry is “inactive”.
For the molecule `O=C1CCC(C2CCCCC2)CC1`, the Potency entry is “inactive”.
Consider `Cc1cc2nc(N)sc2cc1C`, for which the Potency entry was “inactive”.
For `CC(CNC1CCCCC1)OC(=O)c1ccccc1` (stereo not given), the Potency result is “inactive”.
Consider `CC(C)(CO)[C@@H](O)C(=O)NCCC(=O)O`, for which the Potency result was “inactive”.
For the molecule `NCCCN1CCN(CCCN)CC1`, the Potency result was “inactive”.
Take `Cc1ccc([N+](=O)[O-])c(N)c1`: the Potency result is “inactive”.
The result for `CCCc1c2oc(C(=O)O)cc(=O)c2cc2c(=O)cc(C(=O)O)n(CC)c12` reads “inactive”; that for `Cc1cccc(C)c1NC(=O)CN1CCCCCC1`, “inactive”; that for `O=[N+]([O-])c1nccn1CO[C@@H](CO)[C@H](O)CO`, “inactive”.
The result for `CC(C)=CCC[C@](C)(O)[C@@H]1CC=C(C)CC1` reads “inactive”; that for `COc1cc2c(cc1N)oc1ccccc12`, “inactive”.
As to `CCCCN1C[C@H](O)[C@@H](O)[C@H](O)[C@H]1CO`, the Potency entry is “inactive”.
On to `CC1=C2[C@H](/C=C(\C)C(=O)O)CC[C@@H](C)[C@H]2CC1`, for which the Potency result was “inactive”.
On to `CN(CCCN1c2ccccc2CCc2ccccc21)CC(=O)c1ccc(Cl)cc1`, for which the Potency result was “inactive”.
Consider `C[C@@H](N)C(=O)O`, for which the Potency entry is “inactive”.
On to `FC(F)(F)C(Cl)(Cl)Cl`, for which the Potency result was “inactive”.
On to `CCOC(=O)NCCC[Si](OCC)(OCC)OCC`, for which the Potency entry is “inactive”.
